# Records with an inconclusive call do not appear. Values without a mark were called inactive. The source made the active and inactive calls. The call rests on the fitted dose curve; in most records, active means well fitted curve in either direction with a large enough effect (not every such curve was filed as active); inconclusive means small, poorly fitted or top-dose-only effect, or another doubt; inactive means flat fitted curve, though single readings scatter.
# Test: AP1 Signaling Pathway (AID 357)
# Settings: ME-180 (cervical carcinoma) AP-1-bla reporter, EGF-induced, beta-lactamase ratio, 5 h; at 17.2 µM (top of the series) unless noted
# How it was run: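 Modulation of EGF-driven AP-1 transcription was assessed with a beta-lactamase reporter in ME-180 cells. Compound and EC50 EGF were co-incubated 5 hours at 37 °C before 2.5-hour CCF4 loading at room temperature and dual-emission reading.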
# On the % scale 0 is the no-effect control and ±100 the full control effect.
row,Compound,"activity change, negative = inhibition [%]"
1,CCNc1nc(NC(C)C)nc(N(C#N)C(C)C(=O)N(C)C)n1 (stereo not drawn),-3.35
2,O=C(C/C(=N/O)c1ccccc1O)C(F)F,15.8
3,N#Cc1nc(COc2ccccc2F)oc1NCCCn1ccnc1,-26.4
4,CCOc1ccc(C2CC(c3ccccc3)Nc3nc(N)nn32)cc1 (stereo not drawn),-4.28
5,CCc1nc2c(sc3nc(N4CCOCC4)c4c(c32)CC(C)(C)OC4)c(=O)o1,3.92
6,CCn1nnc(C(=O)O)c1C(=O)O,3.44
7,CCOC(=O)c1ccc(NC(=O)CCC(CC)C(=O)O)cc1 (stereo not drawn),-2.51
8,CN1CCN(Cc2c(O)ccc3c(-c4ccccc4)cc(=O)oc23)CC1,-11.8
9,CCCCOc1ccc(C(=O)NCC(=O)NCC(=O)OCC)cc1,-0.159
10,CC1(C)Cc2c(c(N3CCOCC3)nc3snc(Br)c23)CO1,-5.9
11,CC(Sc1nc(N2CCCCC2)c2c(c1C#N)CCCC2)C(=O)O (stereo not drawn),-9.35
12,COc1ccc(OC)c(NC(=O)CSc2nnc(-c3ccco3)n2-c2ccc(C(=O)O)cc2)c1,-4.17
13,Cn1c(=O)[nH]c(=O)c2c1nc(Br)n2CCSc1ncccn1,5.72
14,CCOc1cc(C2Nc3ccccc3C(=O)N2c2ccccc2OC)ccc1O (stereo not drawn),18.3
15,CCCOc1ccc(/C(O)=C2/C(=O)C(=O)N(CCCn3ccnc3)C2c2cccs2)cc1 (stereo not drawn),-14.1
16,Cc1cc(N2C(=O)C(=O)/C(=C(/O)c3ccccc3)C2c2cccs2)no1 (stereo not drawn),-22.3
17,COc1ccc(/C=N/n2cncn2)cc1COc1ccc(NC(C)=O)cc1,-1.63
18,COc1ccc(/C(O)=C2/C(=O)C(=O)N(CCCN(C)C)C2c2ccc(C)o2)cc1Cl (stereo not drawn),9.2
19,Cc1ccc(C(=O)C2=C(O)C(=O)N(c3ncccn3)C2c2cccc(Cl)c2)o1 (stereo not drawn),-1.15
20,CCOc1ccc(/C(O)=C2/C(=O)C(=O)N(c3nc(C)c(C)s3)C2c2ccco2)cc1 (stereo not drawn),-13.5

row,Compound,"activity change, negative = inhibition [%]"
1,COc1cccc(NC(=O)c2cc(C(=O)Nc3cccc(OC)c3)n(C)n2)c1,-12.7
2,O=C(CSc1nnc(-c2ccccc2)c(-c2ccccc2)n1)N1CCOCC1,-3.06
3,CCCCCOc1ccccc1C(=O)NCCCC(=O)O,2.16
4,CC(=O)[C@@]1(O)CC[C@H]2[C@@H]3CCC4=CC(=O)CC[C@]4(C)[C@H]3[C@@H](O)C[C@@]21C,3.13
5,CCCCC(=O)NC(Nc1ccc(C)cn1)(C(=O)OCC)C(F)(F)F (stereo not drawn),6.8
6,CCCCOc1ccc(C(=O)N2CCCC2C(=O)O)cc1 (stereo not drawn),-0.0169
7,Cc1ccc(C(=O)/C=C/Nc2ccccn2)cc1,11
8,COc1ccc(C2CC(c3ccccc3)Nc3nc(N)nn32)cc1 (stereo not drawn),9.32
9,O=C(CCC(=O)CCN1CCCCC1)CCN1CCCCC1,13.9
10,COc1ccc(OC)c(C2/C(=C(\O)c3ccc4c(c3)OCCO4)C(=O)C(=O)N2CCCN(C)C)c1 (stereo not drawn),4.27
11,CC(C)C1C(C#N)=C(N)Oc2n[nH]c(C(C)(C)C)c21 (stereo not drawn),-20.9
12,COc1ccc2cnn(-c3ccccc3C)c(=O)c2c1OC,10.7
13,Cc1ccc(C2C(C(=O)c3cc4ccccc4o3)=C(O)C(=O)N2CCN(C)C)o1 (stereo not drawn),-1.56
14,COc1ccc(NC(=O)Nc2cccc(C(=O)N3CCOCC3)c2)cc1OC,3.36
15,c1cncc(-c2nnc3sc(-c4ccco4)nn23)c1,-2.13
16,COc1ccc(-n2ncc3c(NCCCn4ccnc4)ncnc32)cc1,-7.88
17,CN=C1c2cc3c(Br)c(OC)ccc3n2CCN1C,4.49
18,CN1CCN(/C=N/c2sc3c(c2C#N)CCCCC3)CC1,4.68
19,Cc1ccc(C2C(C(=O)c3cc4ccccc4o3)=C(O)C(=O)N2CCCN(C)C)cc1 (stereo not drawn),4.95

# Test: NFAT Signaling Pathway (AID 444);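 further: carbachol stimulus at about its EC50 of 1 µM final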
# Settings: Jurkat NFAT-bla M1, carbachol, beta-lactamase ratio, 5 h; at 17.2 µM (top of the series) unless noted
# How it was run: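 Read-out: CCF4 FRET ratio (460 nm/530 nm) after 1 h RT dye loading, used for %activity and AC50 from titration series. Cells: Jurkat NFAT-β-lactamase/M1 line, treated with compound plus 1 uM carbachol for 5 h, 37 °C.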
row,Compound,"activity change, negative = inhibition"
1,CCNc1nc(NC(C)C)nc(N(C#N)C(C)C(=O)N(C)C)n1 (stereo not drawn),0.731%
2,O=C(C/C(=N/O)c1ccccc1O)C(F)F,0.0588%
3,N#Cc1nc(COc2ccccc2F)oc1NCCCn1ccnc1,-21.7%
4,CCOc1ccc(C2CC(c3ccccc3)Nc3nc(N)nn32)cc1 (stereo not drawn),6.92%
5,CCc1nc2c(sc3nc(N4CCOCC4)c4c(c32)CC(C)(C)OC4)c(=O)o1,-0.695%
6,CCn1nnc(C(=O)O)c1C(=O)O,3.87%
7,CCOC(=O)c1ccc(NC(=O)CCC(CC)C(=O)O)cc1 (stereo not drawn),-11.6%
8,CN1CCN(Cc2c(O)ccc3c(-c4ccccc4)cc(=O)oc23)CC1,-9.28%
9,CCCCOc1ccc(C(=O)NCC(=O)NCC(=O)OCC)cc1,-7.6%
10,CC1(C)Cc2c(c(N3CCOCC3)nc3snc(Br)c23)CO1,-26.2%
11,CC(Sc1nc(N2CCCCC2)c2c(c1C#N)CCCC2)C(=O)O (stereo not drawn),-2.56%
12,COc1ccc(OC)c(NC(=O)CSc2nnc(-c3ccco3)n2-c2ccc(C(=O)O)cc2)c1,15.9%
13,Cn1c(=O)[nH]c(=O)c2c1nc(Br)n2CCSc1ncccn1,-10.8%
14,CCOc1cc(C2Nc3ccccc3C(=O)N2c2ccccc2OC)ccc1O (stereo not drawn),6.73%
15,CCCOc1ccc(/C(O)=C2/C(=O)C(=O)N(CCCn3ccnc3)C2c2cccs2)cc1 (stereo not drawn),2.88%
16,Cc1cc(N2C(=O)C(=O)/C(=C(/O)c3ccccc3)C2c2cccs2)no1 (stereo not drawn),19%
17,COc1ccc(/C=N/n2cncn2)cc1COc1ccc(NC(C)=O)cc1,2.89%
18,COc1ccc(/C(O)=C2/C(=O)C(=O)N(CCCN(C)C)C2c2ccc(C)o2)cc1Cl (stereo not drawn),-6.18%
19,Cc1ccc(C(=O)C2=C(O)C(=O)N(c3ncccn3)C2c2cccc(Cl)c2)o1 (stereo not drawn),24.9%
20,CCOc1ccc(/C(O)=C2/C(=O)C(=O)N(c3nc(C)c(C)s3)C2c2ccco2)cc1 (stereo not drawn),20.9%

row,Compound,"activity change, negative = inhibition"
1,COc1cccc(NC(=O)c2cc(C(=O)Nc3cccc(OC)c3)n(C)n2)c1,-14.3%
2,O=C(CSc1nnc(-c2ccccc2)c(-c2ccccc2)n1)N1CCOCC1,0.00472%
3,CCCCCOc1ccccc1C(=O)NCCCC(=O)O,-1.98%
4,CC(=O)[C@@]1(O)CC[C@H]2[C@@H]3CCC4=CC(=O)CC[C@]4(C)[C@H]3[C@@H](O)C[C@@]21C,-20.8%
5,CCCCC(=O)NC(Nc1ccc(C)cn1)(C(=O)OCC)C(F)(F)F (stereo not drawn),-3.17%
6,CCCCOc1ccc(C(=O)N2CCCC2C(=O)O)cc1 (stereo not drawn),-4.49%
7,Cc1ccc(C(=O)/C=C/Nc2ccccn2)cc1,23.5%
8,COc1ccc(C2CC(c3ccccc3)Nc3nc(N)nn32)cc1 (stereo not drawn),-6.69%
9,O=C(CCC(=O)CCN1CCCCC1)CCN1CCCCC1,-120% (active)
10,COc1ccc(OC)c(C2/C(=C(\O)c3ccc4c(c3)OCCO4)C(=O)C(=O)N2CCCN(C)C)c1 (stereo not drawn),12.2%
11,CC(C)C1C(C#N)=C(N)Oc2n[nH]c(C(C)(C)C)c21 (stereo not drawn),-6.87%
12,COc1ccc2cnn(-c3ccccc3C)c(=O)c2c1OC,-6.03%
13,Cc1ccc(C2C(C(=O)c3cc4ccccc4o3)=C(O)C(=O)N2CCN(C)C)o1 (stereo not drawn),-18.1%
14,COc1ccc(NC(=O)Nc2cccc(C(=O)N3CCOCC3)c2)cc1OC,-1.43%
15,c1cncc(-c2nnc3sc(-c4ccco4)nn23)c1,4.1%
16,COc1ccc(-n2ncc3c(NCCCn4ccnc4)ncnc32)cc1,-15.7%
17,CN=C1c2cc3c(Br)c(OC)ccc3n2CCN1C,-7.64%
18,CN1CCN(/C=N/c2sc3c(c2C#N)CCCCC3)CC1,11.9%
19,Cc1ccc(C2C(C(=O)c3cc4ccccc4o3)=C(O)C(=O)N2CCCN(C)C)cc1 (stereo not drawn),-2.86%
